From PubChem BioAssay (NCI)
The panel holds about 83,000 compounds, 20% with a hit somewhere; the sample as a whole holds those more often.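 In brief: 96-well plates, 48 h treatment, single concentration, percent growth endpoint.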 Unmarked numbers belong to inactive results. The source made the active and inactive calls. Rule for the calls: active = growth percent below 10; inactive = the rest.

Test system: HL-60(TB) leukemia
Assay: NCI-60 one-dose screen, 48 h (100 = growth as untreated, 0 = no growth, -100 = all killed)
Conditions: 10 µM unless noted

| SMILES | growth |
| --- | --- |
| CC[C@H](Nc1ncnc2nc[nH]c12)c1nc2cccc(F)c2c(=O)n1-c1ccccc1 | 66.8% |
| COc1ccc(Br)c2ccccc12 | 88.4% |
| CCOC(=O)c1ccc(N=Cc2sc(=O)[nH]c2O)cc1 | 101% |
| COc1cc(NC(=O)CSc2nc3ccc(Cl)cc3c(=O)n2-c2ccc(F)cc2)cc(OC)c1OC | 106% |
| Cc1cc2nc(CO)[nH]c2cc1C | 89.7% |
| Cc1csc(Nc2nc(-c3cccc(Br)c3)nc(C(Cl)(Cl)Cl)n2)n1 | 9.61% (active) |
| Cn1ccnc1C(=O)/C=C/c1ccc(C(=O)Nc2ccc(S(F)(F)(F)(F)F)cc2)cc1 | -30.1% (active) |
| O=C(CCN1CCCCC1)c1ccc(Cl)cc1 | 111% |
| CCCCCCCCOc1ccc(/C=N/Nc2cc(C)nc3ccc(Br)cc23)cc1 | 60.4% |
| Cc1cc(=O)n(-c2ccc(F)cc2)[nH]1 | 101% |
| Cn1c(=O)c2c(ncn2CC(=O)Nc2ccc(S(N)(=O)=O)cc2)n(C)c1=O | 94.2% |
| COc1ccc2c(c1)[nH]c(=O)c1c3cccc(F)c3cn21 | 11.2% |
| CN(Cc1cnc2nc(N)nc(N)c2n1)c1ccc(C(=O)NC(CCC(=O)O)C(=O)O)cc1Br (stereo not given) | 45.2% |
| O=C(c1ccccc1)N(CCCCl)C(=O)N(CCCCl)C(=O)c1ccccc1 | 94% |
| CCOc1ccc(NC(=O)c2ccoc2COc2ccccc2)cc1 | 100% |
| FC(F)(F)c1cc(CNc2nc(Cl)ncc2Br)cc(C(F)(F)F)c1 | 85.2% |
| Cc1cccc(Cl)c1NC(=O)c1cnc(Nc2cc(N3CCOCC3)cc(S(C)(=O)=O)c2)s1 | 110% |
| O=c1oc2ccc3ccccc3c2cc1-c1ccnc2[nH]c(=S)[nH]c(=O)c12 | 87.3% |
| O=[N+]([O-])c1ccccc1/C=N\NC(=S)N/N=C/c1ccccc1[N+](=O)[O-] | 9.57% (active) |
| CSc1nc2ncnc(SC)c2[nH]1 | 118% |

| SMILES | growth |
| --- | --- |
| Cc1cc(=O)[nH]c(N/N=C/c2ccccc2O)n1 | 71.3% |
| O=C(CC(C(=O)c1ccccc1)N1CCN(Cc2ccccc2)CC1)c1ccccc1 (stereo not given) | 28.5% |
| CCOC(=O)c1c(Cl)c2c(n1Cc1ccccc1)-c1oncc1CCC2 | 25.7% |
| COc1ccccc1NC(=O)C1=C(C)NC(C)=C(C(=O)Nc2ccccc2OC)C1c1cccc([N+](=O)[O-])c1 | 66.7% |
| O=C(Cc1ccc2c(c1)OCCO2)Nc1nc2ccc(F)cc2s1 | 99.6% |
| C/C(=C\CCc1ccoc1)CC/C=C(\C)CCCNc1ccc(F)cc1 | 9.6% (active) |
| OC(c1cc2cc(Cl)c(Cl)cc2c2cc(C(F)(F)F)ccc12)C1CCCCN1 (stereo not given) | -21% (active) |
| Cn1cc(-c2nc(-c3c[nH]c4ccncc34)cs2)c2cc(Br)ccc21 | -61.4% (active) |
| CCOc1ccc(/C=N\N=C\c2ccc(OCC)cc2)cc1 | 76.6% |
| COC(=O)[C@H](Cc1cn(C)cn1)NC(=O)[C@@H](NC(=O)Nc1cc(C(F)(F)F)cc(C(F)(F)F)c1)C(C)(C)C | -56.2% [100 µM] (active) |
| O=C(Nc1cccc(-n2cc(-c3ccncc3)c(-c3ccc(O)c(Cl)c3)n2)c1)c1ccc(Cl)c(Cl)c1 | 33.9% |
| COc1cccc(/C=C/C(=O)c2sc(Nc3ccc(O)cc3)nc2C)c1 | 78.8% |
| COc1ccc(C(=O)Cn2c(C(=O)c3ccccc3)nc3ccccc32)cc1 | -27.5% (active) |
| C#Cc1ccc(-n2c(/C=C/c3ccc4ccccc4n3)nc3ncccc3c2=O)cc1 | -34.6% (active) |
| CC(C)CSc1nc(N)nc2c1ncn2C1OC(CO)C(O)C1O (stereo not given) | 113% |
| CC(=O)Oc1ccccc1C(=O)N(Cc1ccc2c(Cl)cc(Cl)c(O)c2n1)c1ccccc1 | 46.7% |
| Nc1nc(N)c2nc(CNc3ccc(C(=O)CC(CCC(=O)O)C(=O)O)cc3)cnc2n1 (stereo not given) | 49% |
| O=C(CSc1ncccc1C(=O)O)Nc1ccc(Oc2ccccc2)cc1 | 87.5% |
| CC1=C/C(=C(\c2cc(C)c(O)c(C(=O)O)c2)c2c(Cl)cccc2Cl)C=C(C(=O)O)C1=O | 106% |
| O=C(c1cccs1)c1ccccc1Cc1ccccc1 | 98.8% |
